The record followed here is PubChem BioAssay AID1508600 (Functional Genomics Laboratory (NCATS/FGL), 2020).

Out of some 53,000 sequences screened, about 3,700 (7%) were called active. The sample as a whole holds a higher share of actives than the screen did. A number with no mark means an inactive call.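 The calls were made as follows: active = gene knockdowns whose robust z-score for IL-1 alpha signal is at least 2 or at most -2, so actives lie on both sides; inactive = the rest.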

The experiment is described as follows: Components of the Cytosolic LPS Sensing Pathway: Gene Identification via Genome-wide siRNA Screen.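 Also: robust z of the log signal after scaling to non-targeting control siRNA wells of the plate.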 The note with it: RAW264.7 macrophages, IL-1a HTRF, actives lie on both sides, screened at 100 nM (by protocol), cells primed 5 h with Pam3CSK4 first. In short, it runs like this: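 Supernatant IL-1a by HTRF from RAW264.7 cells primed with Pam3CSK4 (5 hours) and transfected with LipidA (24 hour) after 48h siRNA knockdown at 100 nM; cell viability checked with CellTiter-Glo.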
Consider CCGUGUCUUAGGUGAUCACTT against H2-DMb1, for which the z-score was 0.391.
As for CCAAAACGUGCAACACAAUTT against Cops6, the z-score was 0.37.
In the case of GGACCAAGGCUUGGAUCUUTT against Magea6 it was 0.527; in that of GGGUGACCUAAAGAAUUAATT against Ybx3, 0.849; in that of CCACACGUUCCAUUUCUCGTT against Hilpda, -2.65 (active).
As for GGCCUACGUGCUAAACAUCTT against Atp1b1, the z-score is 1.77.
In the case of GUGCAGGUCCUAAUCUGAATT against Asb1, the z-score was 2.15 (active).
Next, GCGAACUCCUCUUUAGGCATT against Chrng: -0.594; GCUUCUCAGAAGAUGUACUTT against Rgs16: -1.06; GGAAGCACUUCUGCUUUCUTT against Azin2: -0.0234.
Turning to GGAACUAGUUUUUAUACUCTT against Igfbp1, the z-score is 2.23 (active).
On to GGCUUGGAUUUUGAAAUACTT against Srcin1, for which the z-score was -0.792.
In the case of GGGAAAGGAUUUUUACAUUTT against Ctdsp1 it was 1.83.
Next, AACUAGCAAUAUGAUGGAGTT against Chic1: -0.55.
In the case of GGCAGAUGGUAUCAGCUGUTT against Cd248 it was -1.11; in that of GCUUACAAGGCAUGUAUGATT against Rccd1, 3.46 (active).
As to GGACAUCAGUUGUCCUAGCTT against Ano6, the z-score was -0.285.
In the case of GCCAUCGCUAACUUACGGATT against Gdpd5 it was -1.81; in that of GGCUAUUGAGCUCUUUGUCTT against Qpctl, -0.661; in that of GGCCUCACAGUGCUUUCUCTT against Olfr1232, 0.0779.
Consider GUGGAUUAGGGAAUUUCAUTT against Mrgprb1, for which the z-score is 1.84.
As for GGGCCUUAAUUUUCCUUUUTT against Podxl, the z-score was -0.107.
Next, UUAUGCUGACCUCUAUCUUTT against Akr1c19: 2.33 (active).
GGCAGAAAAGAUAGCAUCUTT against Cops4: the z-score was 0.413.
Next, GGAGGACUUAGAGAGUAUGTT against Ctdp1: -0.595.
Regarding “CCUGGUAAAAGACUGGGCUTT against Dnal1”, the z-score was 1.76.
As to GGAGUCUUCUCAAUUUGACTT against Olfr1105, the z-score is -0.617.
In the case of GGAGAAACUCUUCAGGCUUTT against Tceal8, the z-score was -2.19 (active).
Next, GGAGCUCGCCAAAAGGAAGTT against Cep19: 1.97; GGUACCGUCAGUUGUCCUATT against Rnf4: -1.86; CCAUCACGGAUAAUCAUCGTT against 4931417E11Rik: -1.65.
As for CGAUCGAAUCCUUAAGUACTT against Ttll1, the z-score is -0.0193.
As to GGCUGAAAAAAGUGGAGAATT against Sh3bgr, the z-score was 2.12 (active).
In the case of GGCCACUUGAGAACAUUCGTT against Nop10 it was 0.331; in that of GGACUGAAGUGAAAUAAAUTT against Trav13-5, -0.949.
As to CCAUGAGGAUGAUUACCUATT against Cnga2, the z-score is -0.947.
In the case of GCAAGUGUAGAUAAAGUAUTT against Msi2 it was 0.751.
Next, GGCCCUUUGAGUCGUUCCUTT against Batf3: 2.6 (active); GGAAGAGGAGAAGAAAAAGTT against Syf2: -1.25; GGCUAUGAGGACUCCUAUGTT against Plekha7: -2.53 (active).
Next, GGCAAACCUGCUUCUGCUATT against Prss52: -1.27; CGAUGAUGAACGAUGGACATT against Mmp3: 2.47 (active); GGUAAUCUCCAAAAAACCATT against Lilra6: -0.863.
With CCCUAGGGUGAUGAAGCAUTT against Ckmt2, the z-score is -0.984.
Consider CGACCAUCUUUACUUUAUCTT against Cilk1, for which the z-score was 1.61.
Next, GGGACUAAGAUGAAGCUGATT against Fam43a: -2.18 (active).
Next, GGAUAUCGUUGUUUCUGAGTT against Lmbr1: -1; GCAGAUAAUCUAGCAAAGATT against Agps: 0.903; GCAUCGUUUGUGAGAAUUUTT against Perp: -0.61.
In the case of GGCAAACCAGGAAAAGGUCTT against Abhd2 it was -2.33 (active).
On to CGUUGUGAGGUUAUACGACTT against Tbc1d20, for which the z-score is -0.862.
In the case of CCAUUGUGUGGUACUUAAATT against Mrm3 it was 0.448; in that of GGCAACACACUGUCAUUUCTT against Il9, -1.06.
In the case of GAAGUCUGUGACCAGUUCCTT against Fgf2os it was 0.735.
In the case of GGACAAGCUGAAGACGCACTT against Zfp64 it was 3.03 (active); in that of GGAGUACAUGGUACACGUUTT against Fut8, 1.52.
Consider GCCUGGAUUAUAGGAUCACTT against Tmem208, for which the z-score is -1.45.
For the sequence GGCACGAGGCAGAAUUUUATT against Kctd3, the z-score was 0.696.
In the case of CCUCUAGACCGAAUGAAAATT against Zfyve16, the z-score is 0.472.
For the sequence CGGAUACCGUAGUUUGGUGTT against Lipe, the z-score was 1.51.
As to GGCAUCAACAGAAUAACCATT against Tomm34, the z-score is -1.31.
GGGAGAGUGUUUGUUCAUUTT against Dusp1: the z-score is -0.082.
As for GGAAGAGGCCAGCUAUAACTT against Dcaf1, the z-score is -2.51 (active).
In the case of GGGAGAAGCAAUUUUUAACTT against Gpr34 it was 0.132.
For GCCACAACAAACCUACGACTT against Xpc, the z-score is -1.32.
As for CCAAAUAACCUGCUACGAGTT against Ffar2, the z-score was 0.905.
Next, GCCAUCACGAGCUAAAACCTT against Smad5: -1.91; GCUAGUACUAUUACCUGCUTT against Enkd1: 2.17 (active).
In the case of GCCUCUUUAUAAUAUAAGGTT against Pcgf6 it was -0.687.
In the case of CCAUGAAAAACUUAGUGUGTT against Trim37 it was 0.682; in that of GCCUCACUUUGACUGUCGCTT against Tpgs2, -0.289.
As to GGAAAUGUGGAAUACACCGTT against Prl7a2, the z-score was 1.39.
In the case of GGCAGUUUGAGAUUGUGUCTT against Thbs2, the z-score is -0.00379.
GGCAUUUUCACAAAAGACUTT against Rab23: the z-score is -1.43.
Take GGCCCAGCAUGCAAGUUAUTT against Sh2d2a: the z-score is 2.17 (active).
On to CGCUCAUUUAGACAUAGAGTT against Ass1, for which the z-score is 0.686.
Turning to GCCCUUUGGAAGAAUACUCTT against Golt1b, the z-score is -1.12.
As to CCUGGUACAAUCAAACUGCTT against Rnf222, the z-score was 0.516.
On to GCAGUAUGUAAACCCUUACTT against Olfr1463, for which the z-score was 0.558.
Next, GGGCCUGAAAAGACCAUCATT against Olfr124: -0.424; GUUGUAUUUCUUUGUCCUCTT against Olfr1097: 2.21 (active); GCAUCGAUCUUGAGUUAGATT against Hebp1: 0.579.
Next, GCUGGUGGCAAUCAGAAAATT against Nppc: 0.121; GGAUAAGAAGAUGAGGCAGTT against Mns1: -0.0977; GGAAGGAAAUGUGUGAAAUTT against 4930555G01Rik: -0.194.
For GAGCUCCUCUGCUUUCUCUTT against Ms4a6d, the z-score was -2.74 (active).
Next, GGAAGAGUUGGAGAAAAUUTT against Tex46: 2; GGAUGCAUUUCUGAGCCACTT against Tacc2: -1.62.
In the case of CCACUGUGCAAGAAGCACGTT against Ldb3 it was -0.129.
In the case of CCUUAGUAACAGCACUAGCTT against Lrfn2 it was -0.228.
For GGCCCAAGGAUCAAUUUAUTT against Zup1, the z-score is 0.914.
In the case of GGUCCAUUGGGAGUUUGAGTT against Slc2a6 it was 3.14 (active); in that of GGUGGAAUAUAGCUUCAUCTT against Ifngr2, 1.06.
In the case of “GCGGAAACUCUCGAAAGUGTT against Dhx34” it was -1.52; in that of GGAUCACAGAAUAGAACAATT against Hpgds, 0.237; in that of GGUGAGACAGAUAAAGUUCTT against Olfr1124, 1.15.
Turning to CCCGUCACCACUUAACAUGTT against Rasal2, the z-score is 0.699.
In the case of GGGUAAGCCAAGAAGAAGUTT against Rgs4 it was -1.01.
In the case of CGAAUGGCUAUCAGUGAGGTT against Tbc1d20, the z-score was -1.04.
Next, CCUAUGUGUACUUCAUCCUTT against Elovl1: 2.93 (active).
With GGGACAGGAACAAACAAGCTT against Polq, the z-score was 2.
Next, GCGAUGCACUGUGUAAACUTT against Ccr6: 0.772; GGUAGACACACACAUUCAUTT against Ampd3: 0.633.
As to GCAUUUAGAAGAAUCCGCCTT against Hao2, the z-score is 2.01 (active).
As for GUUCGCUGAACACGUCUUCTT against Hpcal1, the z-score is 0.549.
In the case of GGUUUCACAUUCAUCAACUTT against Ccdc14 it was -1.02; in that of CGCUGUGCUGAGCUUACUUTT against D17H6S53E, -2.36 (active); in that of GCCCUUACUUAGGUCUAGGTT against Kctd12, -0.522.
